Bioassay records deposited in PubChem by several laboratories.
aSyn 5UTR inh – MLPCN primary screen, SNCA 5' untranslated region. actives 0.82% (n = 300,000). AID 1813. alpha-synuclein 5'UTR reporter, inhibitor activity. inhibition, % (tested at 7.5 µM); in the data active = inhibition above about 60%;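 note: H4 neuroglioblastoma cells stably carrying SNCA 5'UTR luciferase fusion; 0% = DMSO wells and 100% = positive control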
KLF5 inh – kruppel-like factor 5 inhibition; DLD-1 KLF5 promoter-luciferase reporter, luminescence; inhibition, % at 5 µM; actives 0.23% (n = 290,000);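 active = inhibition above a per-plate limit of that plate's mean compound inhibition plus 3 SD, cut at about 60% in these data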;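 note: 0% = DMSO wells and 100% = LY294002 at 200 µM; higher means less KLF5 promoter-driven luciferase light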
IEC-6 cytotox – kills IEC-6 intestinal cells in KLF5 counter-screen; AID 1825; IEC-6 cytotoxicity, luminescence viability; actives 0.78% (n = 290,000); inhibition, % at 5 µM; in the data active = inhibition above about 22%;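 note: 0% = plate median of test compound wells and 100% = cytotoxic reference compound wells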
BaF3 parental – counter-screen for JAK2V617F inhibitors: parental Ba/F3 viability inhibitors; inhibition, % at 5.6 µM; actives 1.1% (n = 220,000); CellTiter-Glo ATP luminescence;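 active = inhibition above a per-campaign cutoff, the mean inhibition of all tested compounds plus 3 SD, cut at about 27% in these data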;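 note: 0% = DMSO wells and 100% = JAK Inhibitor I control wells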
Ba/F3 V617F tox – loss of viability in JAK2V617F-driven Ba/F3 cells | Ba/F3 EpoR-JAK2V617F viability, ATP luminescence | inhibition, % at 5.6 µM | actives 1.1% (n = 220,000) | AID 1446;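 active = inhibition above the campaign mean plus 3 SD over all tested compounds, cut at about 24% in these data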;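 note: cytokine-independent growth of Ba/F3 cells driven by EpoR plus mutant JAK2; 0% = DMSO-treated cells and 100% = JAK inhibitor I control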
APP 5UTR inh – APP translation inhibition | inhibition, % at 2 µM | actives 0.82% (n = 190,000) | SH-SY5Y APP 5'UTR-luciferase reporter, luminescence;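 active = inhibition above a set limit, derived from the sample mean plus 3 SD, cut at about 45% in these data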
BaF3 parental 2 – parental Ba/F3 viability inhibition for JAK2V617F counter-screen; shares compounds with Ba/F3 V617F tox; CellTiter-Glo luminescence; cells kept alive by added IL-3; inhibition, % at 5.6 µM; actives 31% (n = 580);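 active = cell growth inhibition above the hit limit set in the earlier mutant JAK2 cell screen, cut at about 27% in these data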;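 note: plate controls were DMSO-treated cells for no effect and JAK Inhibitor I control wells for full effect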
JAK2V617F confrm – confirmation: loss of viability in JAK2V617F-dependent Ba/F3 cells; inhibition, % at 5.6 µM; shares compounds with Ba/F3 V617F tox; Ba/F3 EpoR-JAK2V617F viability, CellTiter-Glo luminescence; actives 66% (n = 580);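 active = mean inhibition above the hit cutoff derived in the earlier primary screen, cut at about 25% in these data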;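 note: 0% = DMSO-treated cells and 100% = JAK inhibitor I control wells; higher means lower luminescence from reduced cell ATP and viability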
* marks the source's active call; other numbers are inactive results. A selection: hits, their analogues and other compounds. The true share with any hit is near 2.1%.

For C/C(=N\NC(=O)c1cc(C)nc2ccccc12)c1ccc([N+](=O)[O-])cc1 the results were aSyn 5UTR inh 38, KLF5 inh -29, IEC-6 cytotox 0, BaF3 parental 7, Ba/F3 V617F tox 0 and APP 5UTR inh 6.
Screening O=C(Nc1cc(S(=O)(=O)N2CCCCC2)ccc1Cl)c1ccccc1NS(=O)(=O)c1ccc(F)cc1 returned aSyn 5UTR inh 63*, KLF5 inh 6, IEC-6 cytotox 6, BaF3 parental 15, Ba/F3 V617F tox 28*, APP 5UTR inh -1, BaF3 parental 2 70* and JAK2V617F confrm 79*.
`COC(=O)COc1cccc2c(=O)n(CC(=O)NCc3ccc(F)cc3)ccc12` gave aSyn 5UTR inh -7, KLF5 inh 29, IEC-6 cytotox 5, BaF3 parental 8, Ba/F3 V617F tox 74*, APP 5UTR inh 73*, BaF3 parental 2 21 and JAK2V617F confrm 86*.
Screening Cc1ccc(-c2cc(=O)c3ccccc3[nH]2)cc1 returned aSyn 5UTR inh -77, KLF5 inh -13, IEC-6 cytotox 11, BaF3 parental 8, Ba/F3 V617F tox 2 and APP 5UTR inh -14.
For CC(C)=C1SC(N2CCCCC2)=NC1=O the results were aSyn 5UTR inh -9, KLF5 inh -25, IEC-6 cytotox -4, BaF3 parental 7, Ba/F3 V617F tox 4 and APP 5UTR inh -12.
For FC(F)(F)c1n[nH]c(=S)n1/N=C/c1ccco1 the results were aSyn 5UTR inh 9, KLF5 inh 6, IEC-6 cytotox -4, BaF3 parental 0, Ba/F3 V617F tox 35*, APP 5UTR inh 11, BaF3 parental 2 -8 and JAK2V617F confrm -10.
CC1CCCC(NC(=O)NC(=O)CCl)C1C (stereo unspecified) was read as aSyn 5UTR inh -44, KLF5 inh 11, IEC-6 cytotox 0, BaF3 parental -9, Ba/F3 V617F tox 58*, APP 5UTR inh -23, BaF3 parental 2 -4 and JAK2V617F confrm 83*.
`CCCCOc1cccc(C2/C(=C(/O)c3ccc4c(c3)CC(C)O4)C(=O)C(=O)N2CCN2CCOCC2)c1` (stereo unspecified) gave aSyn 5UTR inh 10, KLF5 inh -19 and IEC-6 cytotox -7.
O=C1OC(/C(=C\Nc2cc(Cl)ccc2O)[N+](=O)[O-])c2ccccc21 (stereo unspecified) was read as aSyn 5UTR inh -102, KLF5 inh 7, IEC-6 cytotox -3, BaF3 parental 13, Ba/F3 V617F tox 46*, APP 5UTR inh -43, BaF3 parental 2 4 and JAK2V617F confrm 56*.
CCN(Cc1ccc(OC)c(F)c1)C(=O)CCl was read as aSyn 5UTR inh -74, KLF5 inh -2, IEC-6 cytotox -7, BaF3 parental -1, Ba/F3 V617F tox 39*, APP 5UTR inh 9, BaF3 parental 2 13 and JAK2V617F confrm 96*.
Cc1nc2ccc(NC(=O)c3ccc(Cl)c(S(=O)(=O)N(C)c4ccccc4)c3)cc2s1 was read as aSyn 5UTR inh 18, KLF5 inh -21, IEC-6 cytotox 9, BaF3 parental 0, Ba/F3 V617F tox 0 and APP 5UTR inh -6.
`COc1cccc(F)c1C(C[N+](=O)[O-])c1c(N)n(C)c(=O)n(C)c1=O` (stereo unspecified) gave aSyn 5UTR inh -19, KLF5 inh 7, IEC-6 cytotox 9, BaF3 parental 6, Ba/F3 V617F tox 63*, BaF3 parental 2 2 and JAK2V617F confrm 92*.
For Cc1onc(-c2ccccc2)c1NC(=O)N(CCC#N)Cc1cccs1 the results were aSyn 5UTR inh 15, KLF5 inh -18, IEC-6 cytotox -3, BaF3 parental -3 and Ba/F3 V617F tox -1.
CC(=O)C1=C(O)CC(C)(C)CC1=NCCc1nc2ccccc2[nH]1 was read as aSyn 5UTR inh 5, KLF5 inh -26, IEC-6 cytotox 4, BaF3 parental 3, Ba/F3 V617F tox 102*, APP 5UTR inh 3, BaF3 parental 2 -3 and JAK2V617F confrm 3.
Screening CC1c2cc3c(cc2CCN1CC(=O)Nc1ccccc1)OCCCO3 (stereo unspecified) returned aSyn 5UTR inh -6, KLF5 inh 10 and IEC-6 cytotox 6.
